Activity calls are given as the source filed them. Unless noted, how the calls were made is not given here.
Legend:
[1] = tested on: Wnt5a (protein binding on small-molecule microarray); experiment: Wnt5a binders on small-molecule microarray, primary screen, biophysical, 635/667 nm fluorescence (AID 1142); details: 635 nm fluorescence, higher = more signal;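 further: fluorescence read at 667 nm with signal to noise per printed feature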
[2] = cell viability in Huh7 cells, primary screen, cytotoxicity control for HCV replication inhibitor project, CellTiter-Glo luminescence, basal, 48 h (AID 1143); details: Huh7 HCV replicon, higher = more signal, called active from +8 up or from −8 down;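 further: Huh7 hepatoma cells carrying a hepatitis C replication reporter with no stimulus; test concentration not given here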
[3] = P. aeruginosa biofilm formation inhibitors, primary screen, PAO1 strain, BacTiter-Glo luminescence, LB-PBS (AID 1144); details: 12 h, higher = more signal
[4] = CREB reporter modulators without forskolin, primary screen, cell-based, PC12, CRE-LacZ reporter, unstimulated (AID 1145); details: no forskolin, luminescence, 4.5 h, higher = more signal, called active from +8 up or from −8 down
[5] = CREB reporter modulators under forskolin, primary screen, cell-based, PC12, CRE-LacZ reporter, forskolin-stimulated (AID 1146); details: luminescence, 4.5 h, higher = more signal, called active from +8 up or from −8 down;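 further: PC12 cells with 6xCRE LacZ reporter stimulated by forskolin 10 µM; beta-galactosidase reporter signal reflecting CREB driven transcription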
[6] = molecular target: Streptavidin (Streptomyces avidinii) (UniProt P22629); experiment: streptavidin binders on small-molecule microarray, primary screen, artefact control for SMM compound annotation, biophysical, 635/667 nm fluorescence (AID 1147); details: streptavidin binding, higher = more signal;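 further: signal reflects streptavidin binding to arrayed compounds as a control protein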
[7] = small-molecule binders of probe aInhba, primary screen, biochemical, small-molecule microarray, 635/667 nm fluorescence (AID 1148); details: higher = more signal;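 further: score merges 667nm spot fluorescence with signal-to-noise for antibody binding to printed compounds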
Torsin-1A (Homo sapiens) [8] = molecular target: Torsin-1A (Homo sapiens) (UniProt O14656); experiment: torsin A binders from cell lysate, primary screen, small-molecule microarray, wild-type, 635/667 nm (AID 1149); details: COS7 hTOR1A-WT lysate, 635 nm fluorescence, higher = more signal
Torsin-1A (Homo sapiens) [9] = molecular target: Torsin-1A (Homo sapiens) (UniProt O14656); experiment: small-molecule binders of mutant TOR1A in lysate, primary screen, cell lysate, small-molecule microarray, COS7 lysate, 635/667 nm fluorescence (AID 1150); details: COS7 hTOR1A mutant lysate, 635 nm fluorescence, higher = more signal;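 further: score pools 667 nm emission and signal to noise measuring lysate protein binding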
[10] = tested on: Sonic hedgehog protein (Shh); experiment: small-molecule binders of Shh protein, primary screen, biochemical, small-molecule microarray, 635/667 nm fluorescence (AID 1151); details: small-molecule microarray binding, 635 nm fluorescence; higher = more signal;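 further: Shh protein binding to compounds spotted on small-molecule microarray slides; score combines spot fluorescence intensity with signal-to-noise across triplicate slides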
[11] = E. coli DRC41 culture turbidity changes, primary screen, E. coli filamentation inducer project, strain DRC41, OD650, 48 h (AID 1152);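 further: E. coli MC1000 strain DRC41 lacking acrAB efflux pump and sulA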; details: E. coli DRC41 (acrAB sulA), higher = more signal, called active from +8 up or from −8 down
[12] = small-molecule binders of probe aLefty1, primary screen, biochemical, small-molecule microarray, 635/667 nm fluorescence (AID 1153); details: higher = more signal;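 further: score merges spot fluorescence with signal-to-noise ratio from the scanned slide images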
[13] = PSAC antagonists in infected red cells, primary screen, cell-based, P. falciparum Indochina, OD700, 1 h (AID 1154); details: P. falciparum Indochina infected RBC osmotic lysis, higher = more signal, called active from +8 up or from −8 down
[14] = PSAC antagonists in infected red cells, primary screen, cell-based, P. falciparum Indochina, OD700, 2 h (AID 1155);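 further: lysis reports solute entry through the parasite surface anion channel PSAC; channel blockers reduce lysis of infected cells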; details: P. falciparum Indochina infected erythrocytes, osmotic lysis OD700; higher = more signal, called active from +8 up or from −8 down
[15] = osmotic lysis modulators in infected erythrocytes, primary screen, PSAC antagonist project, cell-based, P. falciparum Indochina, OD700, 3 h (AID 1156); details: higher = more signal, called active from +8 up or from −8 down
[16] = PSAC antagonists in infected red cells, primary screen, cell-based, P. falciparum Indochina, OD700, 18 h (AID 1157); details: P. falciparum Indochina infected erythrocytes, osmotic lysis OD700, 18 h; higher = more signal, called active from +8 up or from −8 down
[17] = modulators of S6 phosphorylation in cells, primary screen, cell-based, A549, cytoblot, luminescence, serum-stimulated (AID 1158); details: A549 phospho-S6 cytoblot, 5 h, higher = more signal;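 further: serum-stimulated A549 lung adenocarcinoma cells; signal is phosphorylated S6 detected by cytoblot immunostaining with HRP secondary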
[18] = molecular target: NADPH oxidase 2 (Homo sapiens) (UniProt P04839); experiment: NOX2-dependent H2O2 signal modulators, primary screen, NOX inhibitor project, cell-based, HEK293-NOX2, PMA-stimulated, Amplex Red fluorescence (AID 1159); details: 45 min, higher = more signal, called active from +8 up or from −8 down; further: test concentration not given here
[19] = molecular target: NADPH oxidase 4 (Homo sapiens) (UniProt Q9NPH5); experiment: NOX4-dependent H2O2 signal modulators, primary screen, NOX inhibitor project, cell-based, HEK293-NOX4, tetracycline-induced, Amplex Red fluorescence (AID 1160); details: 45 min, higher = more signal, called active from +8 up or from −8 down
[20] = molecular target: NADPH oxidase 5 (Homo sapiens) (UniProt Q96PH1); experiment: NOX5-dependent H2O2 signal modulators, primary screen, NOX inhibitor project, cell-based, HEK293-NOX5, Amplex Red fluorescence (AID 1161); details: HEK293-NOX5, ionomycin, 45 min, higher = more signal
NADPH oxidase 5 (Homo sapiens), sequence (Q96PH1 whole entry, looked up): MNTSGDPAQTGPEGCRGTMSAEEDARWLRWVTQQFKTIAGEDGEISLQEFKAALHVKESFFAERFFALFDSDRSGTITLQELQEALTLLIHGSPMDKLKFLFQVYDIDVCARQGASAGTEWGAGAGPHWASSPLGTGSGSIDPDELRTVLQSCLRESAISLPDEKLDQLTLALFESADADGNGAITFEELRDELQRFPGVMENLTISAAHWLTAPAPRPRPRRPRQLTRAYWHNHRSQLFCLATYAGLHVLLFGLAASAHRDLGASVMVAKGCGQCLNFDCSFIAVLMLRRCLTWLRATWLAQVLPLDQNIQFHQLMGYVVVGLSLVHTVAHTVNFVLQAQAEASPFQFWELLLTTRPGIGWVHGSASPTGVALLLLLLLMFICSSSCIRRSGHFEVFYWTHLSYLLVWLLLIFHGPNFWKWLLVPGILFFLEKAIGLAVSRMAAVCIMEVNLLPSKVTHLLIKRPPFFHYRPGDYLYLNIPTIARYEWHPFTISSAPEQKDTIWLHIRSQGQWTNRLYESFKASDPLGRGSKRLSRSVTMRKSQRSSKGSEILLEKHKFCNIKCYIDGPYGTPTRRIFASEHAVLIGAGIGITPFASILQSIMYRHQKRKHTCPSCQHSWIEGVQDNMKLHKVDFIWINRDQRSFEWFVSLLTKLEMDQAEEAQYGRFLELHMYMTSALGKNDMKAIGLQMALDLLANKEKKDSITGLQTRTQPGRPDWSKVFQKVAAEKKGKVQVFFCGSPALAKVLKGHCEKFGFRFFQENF

Torsin-1A (Homo sapiens), sequence (O14656 whole entry, looked up): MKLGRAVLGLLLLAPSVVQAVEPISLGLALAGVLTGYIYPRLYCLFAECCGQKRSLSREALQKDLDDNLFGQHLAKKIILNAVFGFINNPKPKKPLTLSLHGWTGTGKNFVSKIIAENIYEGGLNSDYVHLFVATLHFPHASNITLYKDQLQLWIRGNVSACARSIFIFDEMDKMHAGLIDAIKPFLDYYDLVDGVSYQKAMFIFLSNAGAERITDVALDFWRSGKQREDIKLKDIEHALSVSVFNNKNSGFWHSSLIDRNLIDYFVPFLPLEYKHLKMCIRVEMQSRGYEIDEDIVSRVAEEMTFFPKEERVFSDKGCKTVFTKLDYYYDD
NADPH oxidase 2 (Homo sapiens), sequence (P04839 whole entry, looked up): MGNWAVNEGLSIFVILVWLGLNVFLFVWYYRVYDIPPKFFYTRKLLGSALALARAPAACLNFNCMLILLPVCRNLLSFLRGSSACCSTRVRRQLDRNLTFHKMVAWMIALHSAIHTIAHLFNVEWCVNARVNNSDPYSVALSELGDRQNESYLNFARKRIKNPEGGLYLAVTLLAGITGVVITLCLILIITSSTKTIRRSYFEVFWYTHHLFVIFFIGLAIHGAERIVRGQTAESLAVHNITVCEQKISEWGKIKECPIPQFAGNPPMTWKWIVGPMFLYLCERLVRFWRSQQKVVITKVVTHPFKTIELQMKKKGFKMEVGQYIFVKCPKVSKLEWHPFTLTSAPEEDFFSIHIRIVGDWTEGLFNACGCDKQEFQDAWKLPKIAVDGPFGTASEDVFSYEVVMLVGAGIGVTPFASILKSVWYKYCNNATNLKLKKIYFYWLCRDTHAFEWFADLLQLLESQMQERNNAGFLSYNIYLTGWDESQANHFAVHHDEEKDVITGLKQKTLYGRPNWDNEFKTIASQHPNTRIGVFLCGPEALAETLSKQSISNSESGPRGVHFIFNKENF
Streptavidin (Streptomyces avidinii), sequence (P22629 whole entry, looked up): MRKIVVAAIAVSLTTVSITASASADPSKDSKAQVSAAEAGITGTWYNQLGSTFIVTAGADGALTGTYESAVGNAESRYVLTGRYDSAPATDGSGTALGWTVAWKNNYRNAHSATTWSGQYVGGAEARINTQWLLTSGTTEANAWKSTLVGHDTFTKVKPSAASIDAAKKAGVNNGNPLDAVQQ
NADPH oxidase 4 (Homo sapiens), sequence (Q9NPH5 whole entry, looked up): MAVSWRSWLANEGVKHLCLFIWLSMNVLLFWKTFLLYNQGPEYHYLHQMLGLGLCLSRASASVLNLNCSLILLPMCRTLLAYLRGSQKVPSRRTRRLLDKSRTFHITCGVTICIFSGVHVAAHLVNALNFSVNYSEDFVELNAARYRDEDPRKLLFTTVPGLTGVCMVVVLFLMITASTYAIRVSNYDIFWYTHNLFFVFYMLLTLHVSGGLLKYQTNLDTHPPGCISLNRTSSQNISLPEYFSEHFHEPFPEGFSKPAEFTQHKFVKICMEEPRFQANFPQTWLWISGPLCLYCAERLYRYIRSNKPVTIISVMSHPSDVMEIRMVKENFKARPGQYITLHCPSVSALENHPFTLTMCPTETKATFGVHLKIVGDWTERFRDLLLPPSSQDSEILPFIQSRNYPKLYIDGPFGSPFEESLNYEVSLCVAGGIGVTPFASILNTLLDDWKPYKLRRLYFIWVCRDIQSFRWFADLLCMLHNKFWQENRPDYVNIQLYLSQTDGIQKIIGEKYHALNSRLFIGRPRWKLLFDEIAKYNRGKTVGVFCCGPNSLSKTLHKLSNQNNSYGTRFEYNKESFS

| SMILES | composite z-score [1] | z-score [2] | z-score [3] | z-score [4] | z-score [5] | composite z-score [6] | composite z-score [7] | composite z-score (Torsin-1A (Homo sapiens) [8]) | composite z-score (Torsin-1A (Homo sapiens) [9]) | composite z-score [10] | z-score [11] | composite z-score [12] | z-score [13] | z-score [14] | z-score [15] | z-score [16] | z-score [17] | z-score [18] | z-score [19] | z-score [20] |
| --- | --- | --- | --- | --- | --- | --- | --- | --- | --- | --- | --- | --- | --- | --- | --- | --- | --- | --- | --- | --- |
| COc1cc(NN2C(C(O)C3CCCCC3)C=CC3C(=O)N(C)C(=O)C32)cc(OC)c1OC (stereo not given) | 0.265 | 0.187 (inactive) | 0.0648 (inactive) | -0.133 (inactive) | 0.454 (inactive) | 2.2 | 0.502 | -0.176 | 0.358 | -0.68 | -1.27 (inactive) | 0.949 | 0.713 (inactive) | 0.608 (inactive) | 0.917 (inactive) | 1.34 (inactive) | -0.723 | -0.904 (inactive) | -2.73 (inactive) | -1.7 |
| NCCCCCNC(=O)[C@@H]1C[C@@H]2C(=O)N3CCC[C@H]3C(=O)N2[C@@H]1c1ccc(O)cc1 | 0.446 | -0.406 (inactive) | -0.113 (inactive) | 0.143 (inactive) | -0.707 (inactive) | 1.11 | 0.0706 | 0.778 | 1.1 | 0.468 | 0.524 (inactive) | 1.08 | 1.9 (inactive) | 0.106 (inactive) | -0.696 (inactive) | 0.277 (inactive) | -0.596 | 0.105 (inactive) | -1.53 (inactive) | 0.0464 |
| COCC(=C=CC[C@@H](O)c1cccc(OCCO)c1)CCO | 0.332 | -0.35 (inactive) | 0.65 (inactive) | -0.205 (inactive) | 0.671 (inactive) | 0.105 | 0.0051 | 1.96 | 0.675 | 1.23 | 0.355 (inactive) | 0.0091 | 2.3 (inactive) | 0.152 (inactive) | 0.691 (inactive) | 0.135 (inactive) | -0.094 | -0.274 (inactive) | -0.761 (inactive) | -0.334 |
| Cc1ccc(C(C)CC(O)C2C=CC3C(=O)N(c4ccccc4)C(=O)C3N2Nc2ccc(C#N)cc2)o1 (stereo not given) | 0.303 | -1.18 (inactive) | -0.194 (inactive) | -0.333 (inactive) | -0.306 (inactive) | 1.1 | 0.027 | 0.279 | 0.443 | 0.218 | 0.249 (inactive) | 0.198 | 7.4 (inactive) | 0.478 (inactive) | 0.45 (inactive) | -0.397 (inactive) | 0.729 | -2.43 (inactive) | -3.34 (inactive) | -2.6 |
| CC(C)[C@H]1NC(=O)[C@@]23C(=O)N[C@@H](Cc4ccccc4)C2[C@H](C)[C@@]2(C)O[C@H]2C3/C=C/C/C=C\CNC(=O)[C@H](Cc2ccccc2)NC1=O (stereo not given in full) | 0.566 | -2.56 (inactive) | 1.12 (inactive) | 1.57 (inactive) | -0.513 (inactive) | 0.852 | 0.0528 | 1.3 | 0.629 | 1.96 | -0.306 (inactive) | 0.284 | 1.48 (inactive) | 0.491 (inactive) | 0.137 (inactive) | 0.476 (inactive) | -0.324 | 0.155 (inactive) | 1.05 (inactive) | 1.1 |
| CC(=O)n1cc(C(O)C2C=CC3C(=O)N(c4ccccc4)C(=O)C3N2Nc2ccc(C(C)C)cc2)c2ccccc21 (stereo not given) | 0.076 | -0.609 (inactive) | -0.827 (inactive) | 0.24 (inactive) | -0.247 (inactive) | 1.88 | 0.161 | -0.285 | 0.617 | -0.69 | -1.44 (inactive) | 0.698 | 2.38 (inactive) | 0.959 (inactive) | -0.43 (inactive) | 1.46 (inactive) | -1.04 | -1.19 (inactive) | -2.92 (inactive) | -3.44 |
| COCCOC(=O)N1C(=O)[C@@]2(c3cc(C#CCNC(N)=O)ccc31)[C@H](c1ccc(O)cc1)N1[C@H](c3ccccc3)[C@H](c3ccccc3)OC(=O)[C@H]1[C@@H]2C(N)=O | -0.503 | -0.522 (inactive) | 0.175 (inactive) | 0.224 (inactive) | 0.645 (inactive) | -1.53 | -0.331 | -0.57 | -0.934 | -1.56 | 0.847 (inactive) | -0.67 | 0.646 (inactive) | 0.783 (inactive) | -0.158 (inactive) | 0.386 (inactive) | 0.285 | 0.37 (inactive) | 0.163 (inactive) | 0.361 |
| C=CCC(OC(C)=O)[C@@H]1[C@@H](N(Cc2ccc(-c3ccccc3)cc2)C(=O)Cc2ccc(F)cc2)c2cc(OCCCO)ccc2N1C(=O)Cc1ccc2ccccc2c1 (stereo not given in full) | 0.261 | 0.189 (inactive) | -0.59 (inactive) | 0.367 (inactive) | 0.997 (inactive) | 0.612 | 0.038 | -0.194 | -0.0043 | -0.0096 | 0.882 (inactive) | 0.0774 | 1.84 (inactive) | 0.791 (inactive) | -0.205 (inactive) | 0.381 (inactive) | -0.199 | 0.587 (inactive) | 0.512 (inactive) | 1.88 |
| COCCCNC(=O)[C@@H]1c2ccccc2C(=O)N(C2Cc3ccccc3C2)[C@H]1c1ccc(CO)cc1 | -0.0499 | 0.646 (inactive) | 0.48 (inactive) | -0.619 (inactive) | -0.67 (inactive) | -0.449 | 0.208 | 0.717 | -0.184 | 0.457 | 0.748 (inactive) | -0.0603 | 3.1 (inactive) | 1.18 (inactive) | 0.65 (inactive) | 0.476 (inactive) | -0.256 | -0.193 (inactive) | 0.444 (inactive) | -0.0459 |

Source: PubChem BioAssay
